In PubChem BioAssay (NCATS):
Records with an inconclusive call do not appear. Values without a mark were called inactive. Calls follow the shape of the dose curve; as a rule, active = well fitted inhibition curve with a large enough effect; inconclusive = small, poorly fitted or top-dose-only effect; inactive = no such curve, though single readings can be large or run the other way.

system: Zika virus NS2B-NS3 protease (unlinked complex); assay: Primary screen GU Rhodamine qHTS for Zika virus inhibitors: Unlinked NS2B-NS3 protease assay (AID 1347159); conditions: Recombinant ZIKV NS2B-NS3 protease, Rhodamine110 substrate fluorescence; series mostly up to 107 µM; activity change, negative = inhibition: at the top concentration; also: nearly all actives have a fitted effect of over 60% in size
How it was run: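 Noncovalent NS2B hydrophilic domain–NS3 protease domain complex (25 nM) preincubated 15 min at room temperature with compounds (up to 114 microM) in 10 mM Tris-HCl pH 8.0, 0.01% Tween 20; 1.5 microM Rhodamine110 substrate added, fluorescence change over 15 min fitted to Hill equation.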
% is scaled to controls: 0 for no effect and ±100 for the full control effect.

Q: `CC(C)CNC(=O)/C=C/CCCCc1ccc2c(c1)OCO2` was tested. Which “activity change, negative = inhibition” value did it give?
A: -0.945%

Q: Which “activity change, negative = inhibition” value does the source give for `Cc1cc(C)c(S(=O)(=O)N(Cc2ccc(-c3cccc(S(C)(=O)=O)c3)cc2)Cc2ccc(C(F)(F)F)o2)c(C)c1` here?
A: -3%

Q: `COC(=O)C1=CO[C@@H](O[C@@H]2O[C@H](COC(=O)/C=C/c3cc(OC)c(O)c(OC)c3)[C@@H](O)[C@H](O)[C@H]2O)[C@@H]2C(CO)=CC[C@H]12` was tested. Which “activity change, negative = inhibition” value did it give?
A: 0.676% [at 32.5 µM]

Q: With `C1CCN2CC3C[C@@H](CN4CCCC[C@@H]34)[C@H]2C1` as the molecule, how does the “activity change, negative = inhibition” value read?
A: 11.3%

Q: With `COc1cc(N2CCC(N(C)C)CC2)ccc1Nc1ncc(Cl)c(Nc2ccccc2P(C)(C)=O)n1` as the molecule, how does the “activity change, negative = inhibition” value read?
A: 2.56%

Q: How did the activity change, negative = inhibition turn out when `C[C@@H]1O[C@@H](O[C@H]2[C@H](OC(=O)[C@]34CCC(C)(C)C[C@H]3C3=CCC5[C@@]6(C)C[C@H](O)[C@H](O[C@@H]7O[C@H](CO[C@@H]8OC[C@H](O)[C@H](O)[C@H]8O)[C@@H](O)[C@H](O)[C@H]7O)C(C)(C)C6CC[C@@]5(C)[C@]3(C)C[C@H]4O)OC[C@@H](O)[C@@H]2O)[C@H](O)[C@H](O[C@@H]2OC[C@](O)(CO)[C@H]2O)[C@H]1O[C@@H]1OC[C@H](O)[C@H](O[C@@H]2OC[C@@H](O)[C@H](O)[C@H]2O)[C@H]1O` (stereo partly drawn) was run?
A: 12.7% [at 19.1 µM]

Q: For `COc1cc(C(=O)OC[C@H]2O[C@H](O[C@@]3(CO)O[C@@H](CO)[C@H](O)[C@H]3O)[C@H](O)[C@@H](O)[C@@H]2O)ccc1O`, which “activity change, negative = inhibition” value is on record?
A: 1.55% [at 57.1 µM]

Q: `CC(=O)OCC(=O)O[C@@H]1[C@H]2[C@@H](OC(=O)c3ccccc3)[C@@H](C)C[C@]2(O)[C@H](OC(C)=O)C2(C)[C@H]3CC(C)(C)C(=O)[C@@H]3CC1(OC(C)=O)[C@@H]2OC(C)=O` (stereo partly drawn) was tested. Which “activity change, negative = inhibition” value did it give?
A: 22.9% [at 32.5 µM]

Q: Which “activity change, negative = inhibition” value does the source give for `CCC(C)(O)C(O)C(=O)OCc1ccc(O[C@@H]2O[C@H](CO)[C@@H](O)[C@H](O)[C@H]2O)cc1` (stereo partly drawn) here?
A: 7.59% [at 57.1 µM]

Q: With `CC[C@H]1OC(=O)[C@H](C)[C@@H](OC2C[C@@](C)(OC)[C@@H](O)[C@H](C)O2)[C@H](C)[C@@H](OC2O[C@H](C)C[C@H](NC)[C@H]2O)[C@](C)(O)C[C@@H](C)CN(C)[C@H](C)[C@@H](O)[C@]1(C)O` (stereo partly drawn) as the molecule, how does the “activity change, negative = inhibition” value read?
A: 0%

Q: How did the “activity change, negative = inhibition” value turn out when `CC1(C)CC[C@]2(C(=O)O)CC[C@]3(C)C(=CCC4[C@@]5(C)C[C@@H](O)[C@H](O)C(C)(C)C5CC[C@]43C)[C@@H]2[C@@H]1O` (stereo partly drawn) was run?
A: 12.7% [at 57.1 µM]

Q: With `c1nc(NC2CCCCCC2)c2cc(CNC[C@H]3CCCO3)sc2n1` as the molecule, how does the “activity change, negative = inhibition” value read?
A: 13%

Q: With `O=C(/C=C/c1ccc(O)cc1)OC[C@H]1O[C@@H](OC(=O)/C=C/c2ccccc2)[C@H](O)[C@@H](O)[C@@H]1O` as the molecule, how does the “activity change, negative = inhibition” value read?
A: -16.8% [at 57.1 µM]

Q: With `C[C@]12CCC[C@](C)(C(=O)O)C1CCC13C=C(CO)C(CCC12)C3` (stereo partly drawn) as the molecule, how does the “activity change, negative = inhibition” value read?
A: 11.5%

Q: `CC1OC(O[C@H]2[C@@H](O)C[C@@]3(C)C([C@H](O)C[C@]4(C)C3CC=C3C5CC(C)(C)CC[C@]5(C(=O)OC5OC(CO)C(O)C(O)C5OC5OCC(OC6OCC(OC7OCC(O)C(O)C7O)C(O)C6O)C(OC6OCC(O)(CO)C6O)C5O)CC[C@]34C)[C@]2(C)CO)C(O)C(O)C1O` (stereo partly drawn) was tested. Which activity change, negative = inhibition did it give?
A: 27.1% [at 19.1 µM]

Q: For `N[C@@H](CC(=O)N1CCn2c(nnc2C(F)(F)F)C1)Cc1[nH]nc2c(F)c(F)ccc12`, which “activity change, negative = inhibition” value is on record?
A: -9.62%

Q: With `CCn1c2ccccc2c2cc(CNC)ccc21` as the molecule, how does the “activity change, negative = inhibition” value read?
A: 126%

Q: Which “activity change, negative = inhibition” value does the source give for `FC(F)(F)c1cc(C(F)(F)F)c2ccc3nc(-c4nnco4)cn3c2n1` here?
A: -7.63%

Q: Which “activity change, negative = inhibition” value does the source give for `CC(=O)OCC1=C[C@H](O)[C@@H]2C(C(=O)O)=CO[C@@H](O[C@@H]3O[C@H](CO)[C@@H](O)[C@H](O)[C@H]3O)[C@H]12` here?
A: 25.2% [at 57.1 µM]

Q: With `CC(C)=CCC[C@](C)(O[C@@H]1O[C@H](CO[C@@H]2OC[C@@H](O)[C@H](O)[C@H]2O)[C@@H](O)[C@H](O)[C@H]1O)[C@H]1CC[C@]2(C)[C@@H]1[C@H](O)C[C@@H]1[C@@]3(C)CC[C@H](O[C@@H]4O[C@H](CO)[C@@H](O)[C@H](O)[C@H]4O[C@@H]4O[C@H](CO)[C@@H](O)[C@H](O)[C@H]4O)C(C)(C)[C@@H]3CC[C@]12C` as the molecule, how does the “activity change, negative = inhibition” value read?
A: 34.8% [at 57.1 µM]

Q: With `CC1(CO)CC2C(O)C(=O)C3(CO)CC3(C)C2C1` (stereo not drawn) as the molecule, how does the “activity change, negative = inhibition” value read?
A: 0.372%

Q: `CC1[C@@H](O)[C@@H](O)C2[C@]3(C)C(C[C@H]4OC(=O)[C@H](O)[C@]1(O)[C@@]24C)C(C)(O)C[C@H](O)[C@H]3O` (stereo partly drawn) was tested. Which “activity change, negative = inhibition” value did it give?
A: 7.72% [at 57.1 µM]

Q: How did the “activity change, negative = inhibition” value turn out when `CN(C)C/C=C/C(=O)Nc1ccc(C(=O)Nc2cccc(Nc3ncc(Cl)c(-c4c[nH]c5ccccc45)n3)c2)cc1` was run?
A: 46%
